Screen size: about 330,000 compounds; fewer than 10 were called active. The call rests on the fitted dose curve; in most records, active means well fitted activation curve with a large enough effect; inconclusive means small, poorly fitted or top-dose-only effect, or another doubt; inactive means no such curve, though single readings can be large or run the other way. These entries were drawn from the full list. Square brackets hold non-standard residues; d marks the D form. Peptide text beside a SMILES is read from it. ξ: configuration not given here. Ac5c = NC1(C(=O)O)CCCC1; ξS = NC(CO)C(=O)O

The assay can be described thus: Activators of T cell receptors: qHTS campaign. Conditions: primary human leukocytes, anti-CD3, IL-2 HTRF, 48 h; series mostly up to 9.22 µM. The source says: Normally activation of naive T cells requires two signals. 1. A signal through the T cell receptor (TCR) which provides antigen specificity to the response. 2. Signals through co-stimulatory molecules, which are necessary for proliferation, survival and cytokine production. In the absence of co-stimulatory signals T cells are not effectively activated, and may even be rendered anergic or unresponsive to subsequent signaling. This lack of costimulation has been shown in multiple model systems to be a major factor in the limited strength and effectiveness of anti-tumor T cell responses. The goal of this project is to identify small molecule compounds that will stimulate T cell activation in the presence of TCR signaling but in the absence of co-stimulatory signals, thereby allowing activation of naive T cells in the absence of co-stimulation. Identification of such compounds would have clear experimental and clinical applications in instances where desirable antigen-specific immune responses are not generated due to a lack of co-stimulation, for example in the generation of anti-tumor responses. In collaboration between the National Cancer Institute and NIH Chemical Genomics Center, a high-throughput amenable screen was developed to discover small molecules that co-stimulate and activate human T cell receptors. The screen will be carried out using a novel homogeneous time resolved fluorescence energy transfer (HTRF) assay to measure production of the cytokine IL-2 by activated T cells and will be tested against the NIH Molecular Libraries Small Molecule Repository (MLSMR). NIH Chemical Genomics Center [NCGC] NIH Molecular Libraries Probe Centers Network [MLPCN] MLPCN Grant: MH090820-01 Assay Submitter (PI): Richard Hodes, National Cancer Institute, NIH
Primary human leukocytes are incubated with a-CD3 beads and compounds for 48 hr. The amount of secreted IL-2 is then assayed with a HTRF IL-2 kit. The presence of IL-2 cytokine captures the detection reagents and brings the a-IL-2-K and a-IL-2-d2 into close proximity. Upon excitation with 320nm light, the europium cryptate is capable of transferring energy to acceptor molecules within close proximity, resulting in acceptor molecule emission at 665nm.
As to `COc1ccc(S(=O)(=O)N2C[C@H]3CON(C)[C@H]3C[C@H]2c2cccc(Br)c2)cc1`, the call was inactive.

In the case of `CC(C)c1cc(N=O)cc(C(C)C)c1O`, the call was inactive.

On to `COC(=O)CC(CC(=O)OC)n1cccc1`, for which the outcome was inactive.

For the molecule `CCOc1ccc(/C=C(/C#N)c2nnc(N3CCOCC3)n2-c2ccccc2)cc1OC`, the call was inactive.

As to `O=C(Cc1ccc(NC(=O)C2CCCN(C(=O)C3CCCCC3)C2)cc1)Nc1cccc(C(=O)N2CCCCC2)c1` (stereo not drawn), the result was inactive.

Consider `Cc1[nH]c(N)nc(=S)c1CCCNc1ccccc1`, for which the outcome was inactive.

Consider `CC(=NNC(=O)c1ccncc1)c1ccc(Cl)c(Cl)c1`, for which the call was inactive.

In the case of `O=C(CCCCCCCC(=O)N1CCCCC1)N1CCCCC1`, the result was inactive.

On to `NC(=O)C1(N2CCCC2)CCN(Cc2ccccc2)CC1`, for which the molecule was called inactive.

For the molecule `CCOc1cc(C(=O)N(Cc2ccccc2)c2ccc(C)cc2)ccc1OCC(=O)N1CCOCC1`, the call was inactive.

With `CN(C(=O)c1ccc(NC(=O)Cc2cccc(NC(=O)C3CCN(C(=O)c4ccccc4)CC3)c2)cc1)C1CC1`, the outcome was inactive.

On to `COCC(=O)N(C)[C@H]1C[C@H]2c3cc(Oc4ccccc4C)ccc3CCN2C(=O)[C@H]1[C@H](C)O`, for which the result was inactive.

On to `CCN(CC)S(=O)(=O)c1cccc(NC(=O)c2ccc(S(=O)(=O)N3CCCC3)cc2)c1`, for which the outcome was inactive.

Take `CCOC(=O)CCC(NC(=O)c1ccc(CNc2nc3cc(C(F)(F)F)ccc3nc2C(=O)OCC)cc1)C(=O)OCC` (stereo not drawn): the molecule was called inactive.

For `N#CC1(Nc2ccc(-c3ccc(Cl)cc3)cc2)CCCC1`, the call was inactive.

On to `O=C(O)C(c1cccs1)C1(O)CCCCC1` (stereo not drawn), for which the molecule was classed as inactive.

Consider `COc1ccccc1NC(=O)N(O)C1(C#N)CCCCC1`, for which the outcome was inactive.

Turning to `CC(C)Cc1nnc(N)s1`, the call was inactive.

Regarding `Cn1c(N)cc(=O)n(C)c1=S`, the molecule was called inactive.

Consider `CN1C(c2ccc(F)cc2)=CS/C1=C(/C#N)c1nnc2n1-c1ccccc1SC2`, for which the molecule was called inactive.

In the case of `COc1ccc2c(c1)c(=Cc1ccc(N(C)C)cc1)c1cc(-c3ccccc3)[n+](C)n12`, the result was inactive.

Consider `O=C(Nc1cccc(Br)c1)C1CC(=O)N(C2CCCC2)C1` (stereo not drawn), for which the molecule was classed as inactive.

Consider `Cc1cc(OCCCC(=O)Nc2cc(S(=O)(=O)N3CCOCC3)ccc2N2CCOCC2)ccc1Cl`, for which the result was inactive.

Take `Cc1cc(NC(=O)C(C)SCC(=O)Nc2cccc(S(=O)(=O)N3CCCCCC3)c2)no1` (stereo not drawn): the molecule was called inactive.

For `Oc1ccc(-c2nc3ccccc3nc2-c2ccc(O)cc2O)c(O)c1`, the result was inactive.

Take `CSCCC(NS(=O)(=O)c1ccc(C)cc1)C(=O)N(C)CC(=O)Nc1ccccc1Br` (stereo not drawn): the molecule was called inactive.

In the case of `CCCCN1CC(COc2ccccc2)Oc2cccc(F)c2S1(=O)=O` (stereo not drawn), the outcome was inactive.

Take `CC(C)=CCc1ccc(O)c(=O)cc1C(C)C`: the result was inactive.

For `CC1(C)C(=O)CCC2(C)C1=CCC1C2C(=O)CC2(C)C1CCC2(O)C(=O)CO` (stereo not drawn), the molecule was classed as inactive.

`COC1=CC(=O)OC(C)(c2ccccc2)C1` (stereo not drawn): the molecule was classed as inactive.

As for `O=C(NCC1CCCCC1)NCC1CCCCC1`, the molecule was classed as inactive.

Turning to `Cc1ccc(NC(=O)C(C)OC(=O)C2CC3CCCC(C2)C3=O)cc1S(=O)(=O)N1CCOCC1` (stereo not drawn), the call was inactive.

As to `COc1ccc(CNC(=O)COC(=O)C2=Cc3ccccc3OC2)cc1`, the molecule was called inactive.

With `COC1C(CO)OC(n2cnc3c(=S)nc(N)[nH]c32)C1O` (stereo not drawn), the outcome was inactive.

As for `O=C(c1cccc(S(=O)(=O)N2CCCCCC2)c1)N1CCN(Cc2ccccc2)CC1`, the molecule was classed as inactive.

For the molecule `O=C1NC(c2ccccc2)Cc2ccncc21` (stereo not drawn), the call was inactive.

As to `CN1CCOC1c1ccc(C2OCCN2C)cc1` (stereo not drawn), the outcome was inactive.

For `CC1CCCN(C(=O)Cn2c(=O)oc3cc(S(=O)(=O)N4CCCCC4C)ccc32)C1` (stereo not drawn), the molecule was called inactive.

Regarding `O=C(Cc1ccc(NC(=O)C2CCCN(C(=O)CCc3ccccc3)C2)cc1)Nc1ccc(C(=O)N2CCOCC2)cc1` (stereo not drawn), the molecule was called inactive.

For the molecule `CCOc1ccc(S(=O)(=O)N2CCN(C(=O)c3oc4ccccc4c3C)CC2)cc1`, the molecule was classed as inactive.

`CN(C(=O)c1cccc(NC(=O)Cc2ccc(NC(=O)C3CCN(C(=O)C4CCCCC4)CC3)cc2)c1)C1CCC1`: the molecule was classed as inactive.

For `COc1cc2c(cc1OC)C1C(=O)c3cc(OS(C)(=O)=O)c(OC)cc3C1N(C)C2=O` (stereo not drawn), the molecule was classed as inactive.

In the case of `Nc1cc(=O)n(Cc2ccccc2)c(=O)n1Cc1ccccc1`, the molecule was called inactive.

In the case of `c1ccc(CNc2ncnc3[nH]ncc23)cc1`, the molecule was called inactive.

Regarding `C[n+]1cccc(C(=O)O)c1`, the molecule was called inactive.

Regarding `O=S(=O)(Cc1ccc(Cl)cc1Cl)c1ccc(Cl)cc1`, the call was inactive.

Turning to `CCOC(=O)[C@H]1[C@H]2COc3ccc(Br)cc3[C@@H]2N2C(=O)CN(C)C(=O)[C@@]12C`, the result was inactive.

On to `O=[N+]([O-])c1cccc(C=NN=Cc2ccccc2O)c1`, for which the molecule was classed as inactive.

Take `O=C(Nc1ccc2ccccc2c1[N+](=O)[O-])c1ccccc1`: the molecule was classed as inactive.

For the molecule `COc1ccc(NS(=O)(=O)c2ccc(N3CCOCC3)c(NC(=O)/C=C/C(=O)O)c2)cc1`, the molecule was called inactive.

As for `Cc1nc2ccc(N)nc2nc1C`, the result was inactive.

For `CCOC(=O)C(CO)NC(=O)C1(NC(C)=O)CCCC1` (stereo not drawn) (Ac-[Ac5c]-[ξS]-OEt), the outcome was inactive.

For the molecule `COc1ccc(N=C2C=CC(=O)O2)cc1`, the result was inactive.

`C/C(=N\Nc1ccc(Cl)nn1)c1ccccc1O`: the result was inactive.

In the case of `O=C(NNC(=O)c1ccc2ccccc2c1)c1ccc(Cl)cc1`, the molecule was called inactive.

Take `COC(=O)Cc1nc2c(N)nc(N)nc2[nH]c1=O`: the molecule was called inactive.

Take `CC(C)OC(=O)c1ccc(NCc2cc(O)ccc2O)cc1Cl`: the outcome was inactive.

Take `Cc1cc([N+](=O)[O-])c(=O)[nH]c1C`: the molecule was classed as inactive.

Consider `O=C(O)c1ccc(NN=CC2=C(N3CCOCC3)/C(=C/c3ccccc3)CC2)cc1`, for which the outcome was inactive.

Take `CCN1C[C@@H]2[C@@H]3C(=O)N(C)C(=O)[C@@H]3[C@](C)(C1=O)N2C(=O)c1ccccc1`: the molecule was called inactive.

Regarding `COc1ccc(Br)cc1/C=N/Nc1ccc(S(=O)(=O)Nc2ccccc2C(=O)O)cc1[N+](=O)[O-]`, the call was inactive.

As for `O=C(Nc1c[nH]c(=O)[nH]c1=O)OCc1ccccc1`, the molecule was called inactive.

On to `O=C(Nc1ccn(CCCNCc2ccc3[nH]ccc3c2)c(=O)n1)OCc1ccccc1`, for which the molecule was called inactive.

On to `CCCCNCCS(=O)(=O)NCc1ccccc1`, for which the molecule was called inactive.

Regarding `COc1ccc2nc(N3C(=O)C(O)=C(C(=O)c4ccco4)C3c3ccco3)sc2c1` (stereo not drawn), the result was inactive.

As for `COc1ccc(C(CNC(=O)c2cccc(S(=O)(=O)Nc3ccc(Br)cc3)c2)N(C)C)cc1` (stereo not drawn), the molecule was classed as inactive.

For `CCCCC(=O)NC(c1ccc(OC)c(OC)c1)c1ccc2cccnc2c1O` (stereo not drawn), the outcome was inactive.

For the molecule `O=c1[nH]c(=S)[nH]c(O)c1/C=C1\C=Nc2ccccc21`, the molecule was classed as inactive.

The values are drawn from PubChem BioAssay AID504894 (National Center for Advancing Translational Sciences (NCATS), 2011).
